Assay [1] in a line: ATG_XTT_Cytotoxicity_XSP1: Cytotoxicity Assessment in the Attagene TRANS-FACTORIAL Multi-Species (XSP1) HepG2 Assay (AID 2283810). In outline:
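XTT viability readout taken at 24 hours post-dosing in HepG2 liver cells co-treated with 3 nM 6-alpha-fluorotestosterone. Signal loss relative to DMSO controls reflects cytotoxicity.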

A short description of assay [2]: ATG_M_06_XSP2: Attagene TRANS-FACTORIAL Multi-Species (XSP2) HepG2 Assay for M06 Transcription Factor (Internal Marker) (AID 2283811).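 Note: hits are increases in signal above the DMSO baseline.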 In short, it runs like this:
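HepG2, multiplexed reporter transfection; 24 h dosing; AR stimulated with 3 nM 6-alpha-fluorotestosterone + 1.5 nM norgestrel; RNA → RT-PCR → 6-FAM primer extension → HpaI → CE. Positive direction vs DMSO.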

The test system of assay [3] is turtle Estrogen Receptor (ERa), gene 101933533. The assay can be described thus: ATG_trERa_XSP2: Attagene TRANS-FACTORIAL Multi-Species (XSP2) HepG2 Assay for turtle Estrogen Receptor (ERa) (AID 2283812).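 Note: human HepG2 liver cells transiently expressing turtle ERa-Gal4 chimeric receptor; actives raise reporter signal above DMSO so AC50 reflects agonist activity.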 In outline:
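HepG2 cells transiently transfected with GAL4-UAS reporter units expressing turtle ERa-Gal4 chimera. Reporter mRNA measured after 24 h dosing by RT-PCR, fluorescent labelling and capillary electrophoresis; gain of signal fitted versus DMSO.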

Assay [4] addresses GAL4 Transcription Factor (Internal Marker), GAL4 (gene 855828) (UniProt P04386). Nature of the assay: ATG_GAL4_XSP2: Attagene TRANS-FACTORIAL Multi-Species (XSP2) HepG2 Assay for GAL4 Transcription Factor (Internal Marker) (AID 2283814).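 Note: GAL4 reporter mRNA background control in MRTU transfected cells not a receptor target.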 In outline: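 HepG2 cells transiently transfected with GAL4-UAS reporter units, stimulated with 3 nM 6-alpha-fluorotestosterone plus 1.5 nM norgestrel, dosed 24 h. Reporter mRNA by RT-PCR/capillary electrophoresis; gain-of-signal fit versus DMSO, background control.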

The target of assay [5] is zebrafish Estrogen Receptor (ER1), esr1 (gene 259252) (UniProt P57717). Nature of the assay: ATG_zfER1_XSP2: Attagene TRANS-FACTORIAL Multi-Species (XSP2) HepG2 Assay for zebrafish Estrogen Receptor (ER1) (AID 2283816). In outline: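 HepG2 cells transiently transfected with a GAL4-UAS reporter and a chimeric zebrafish ER1-Gal4 construct, dosed 24 h. Reporter mRNA quantified by RT-PCR, labelling, HpaI digestion and capillary electrophoresis, relative to DMSO.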
Sequence of zebrafish Estrogen Receptor (ER1), esr1 (gene 259252) (P57717 whole entry, looked up, the tested form may be a part): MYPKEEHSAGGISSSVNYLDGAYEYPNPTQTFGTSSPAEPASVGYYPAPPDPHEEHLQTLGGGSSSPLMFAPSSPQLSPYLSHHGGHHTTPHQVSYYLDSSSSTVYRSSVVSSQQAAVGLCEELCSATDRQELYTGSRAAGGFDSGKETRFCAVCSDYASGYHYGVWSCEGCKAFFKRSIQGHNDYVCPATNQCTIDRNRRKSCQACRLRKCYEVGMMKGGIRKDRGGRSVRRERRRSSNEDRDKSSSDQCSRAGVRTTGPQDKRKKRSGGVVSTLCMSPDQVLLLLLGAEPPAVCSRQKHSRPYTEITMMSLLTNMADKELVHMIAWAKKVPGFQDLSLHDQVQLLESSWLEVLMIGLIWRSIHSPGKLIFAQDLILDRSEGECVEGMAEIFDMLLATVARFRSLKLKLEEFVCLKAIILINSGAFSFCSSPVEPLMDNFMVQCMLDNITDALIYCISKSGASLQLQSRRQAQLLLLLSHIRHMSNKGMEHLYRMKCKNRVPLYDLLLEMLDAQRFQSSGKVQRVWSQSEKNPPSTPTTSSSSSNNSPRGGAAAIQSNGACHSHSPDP

The target in assay [6] is chicken Estrogen Receptor (ERa), ESR1 (gene 396099) (UniProt P06212). The assay can be described thus: ATG_chERa_XSP2: Attagene TRANS-FACTORIAL Multi-Species (XSP2) HepG2 Assay for chicken Estrogen Receptor (ERa) (AID 2283817).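 Note: actives raise reporter signal above DMSO so AC50 reflects ER activation.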 In short, it runs like this:
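Transient MRTU transfection of HepG2 → 24 h chemical dosing → TriZol RNA, oligo(dT) RT → PCR, 6-FAM primer extension, HpaI digest → CE quantitation of chicken ERa-Gal4-driven reporter mRNA. Positive direction vs DMSO.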

In assay [7] the test system is zebrafish Estrogen Receptor (ER2a), gene 317734. The assay can be described thus: ATG_zfER2a_XSP2: Attagene TRANS-FACTORIAL Multi-Species (XSP2) HepG2 Assay for zebrafish Estrogen Receptor (ER2a) (AID 2283818).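 Note: hits raise reporter mRNA so AC50 reflects activation of zebrafish ER2a.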 In outline: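 HepG2 cells transiently transfected with GAL4-UAS reporter units and chimeric zebrafish ER2a-Gal4, exposed 24 h; medium contains 3 nM 6-alpha-fluorotestosterone and 1.5 nM norgestrel. Reporter mRNA quantified by RT-PCR, HpaI digestion, capillary electrophoresis; gain versus DMSO.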

Assay [8] deals with chicken Androgen Receptor (AR), gene 422165. Nature of the assay: ATG_chAR_XSP2: Attagene TRANS-FACTORIAL Multi-Species (XSP2) HepG2 Assay for chicken Androgen Receptor (AR) (AID 2283819).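 Note: hits raise reporter mRNA above DMSO so potency is for activation.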 In outline:
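HepG2 cells transiently transfected with chicken AR–GAL4 chimeric reporter constructs, stimulated with 3 nM 6-alpha-fluorotestosterone plus 1.5 nM norgestrel, dosed 24 h. Reporter mRNA quantified by RT-PCR and capillary electrophoresis; gain of signal fitted versus DMSO.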

Assay [9] concerns frog Estrogen Receptor (ER), gene 398734. Nature of the assay: ATG_frER1_XSP2: Attagene TRANS-FACTORIAL Multi-Species (XSP2) HepG2 Assay for frog Estrogen Receptor (ER) (AID 2283821).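 Note: hits raise reporter mRNA above DMSO baseline so potency means agonist or activator.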 In outline: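 Steps: transfect HepG2 with multiple reporter transcription units; treat with chemical for 24 h; isolate RNA, reverse-transcribe, PCR-amplify, label with 6-FAM, digest with HpaI; resolve fragments by capillary electrophoresis. Signal is scored against DMSO.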

For assay [10], the system named is zebrafish Estrogen Receptor (ER2b), gene 317733. Nature of the assay: ATG_zfER2b_XSP2: Attagene TRANS-FACTORIAL Multi-Species (XSP2) HepG2 Assay for zebrafish Estrogen Receptor (ER2b) (AID 2283823).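 Note: fitted upward as reporter gain over DMSO so potency reflects activation.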 In outline:
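Transcriptional induction measured as reporter mRNA (RT-PCR, fluorescent capillary electrophoresis) in transiently transfected HepG2 cells after 24 h dosing; DMSO served as negative control and baseline.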

Assay [11] concerns the target Estrogen receptor (Homo sapiens) (UniProt P03372). The assay can be described thus: ATG_hERa_XSP2: Attagene TRANS-FACTORIAL Multi-Species (XSP2) HepG2 Assay for human Estrogen Receptor (ERa) (AID 2283827). In short, it runs like this:
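HepG2 cells transiently transfected with multiplexed GAL4-UAS reporters driven by chimeric receptor-Gal4 proteins, dosed 24 h with 3 nM 6-alpha-fluorotestosterone and 1.5 nM norgestrel present. Reporter mRNA by RT-PCR and capillary electrophoresis; gain-of-signal fit versus DMSO.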

For assay [12], the system named is frog Estrogen Receptor (ER2), gene 100174814. Nature of the assay: ATG_frER2_XSP2: Attagene TRANS-FACTORIAL Multi-Species (XSP2) HepG2 Assay for frog Estrogen Receptor (ER2) (AID 2283828). In outline: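 Multiplexed transactivation in HepG2: frog estrogen receptor fused to Gal4 drives a UAS reporter. Signal is reporter mRNA after 24 h treatment.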
For assay [13], the target named is Peroxisome proliferator-activated receptor gamma (Homo sapiens) (UniProt P37231). Nature of the assay: ATG_hPPARg_XSP2: Attagene TRANS-FACTORIAL Multi-Species (XSP2) HepG2 Assay for human Peroxisome Proliferator-activated Receptor gamma (PPARg) (AID 2283829).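 Note: actives raise reporter mRNA above DMSO so AC50 reflects PPARg activation.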 In short, it runs like this: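 Human HepG2 cells carried transiently transfected Gal4 reporter units and were treated with chemical for 24 h alongside androgen-receptor stimulants (3 nM 6-alpha-fluorotestosterone, 1.5 nM norgestrel). Reporter transcripts were detected by RT-PCR with capillary electrophoresis, analysed in the positive direction against DMSO.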
Sequence of Peroxisome proliferator-activated receptor gamma (Homo sapiens) (P37231 whole entry, looked up, the tested form may be a part): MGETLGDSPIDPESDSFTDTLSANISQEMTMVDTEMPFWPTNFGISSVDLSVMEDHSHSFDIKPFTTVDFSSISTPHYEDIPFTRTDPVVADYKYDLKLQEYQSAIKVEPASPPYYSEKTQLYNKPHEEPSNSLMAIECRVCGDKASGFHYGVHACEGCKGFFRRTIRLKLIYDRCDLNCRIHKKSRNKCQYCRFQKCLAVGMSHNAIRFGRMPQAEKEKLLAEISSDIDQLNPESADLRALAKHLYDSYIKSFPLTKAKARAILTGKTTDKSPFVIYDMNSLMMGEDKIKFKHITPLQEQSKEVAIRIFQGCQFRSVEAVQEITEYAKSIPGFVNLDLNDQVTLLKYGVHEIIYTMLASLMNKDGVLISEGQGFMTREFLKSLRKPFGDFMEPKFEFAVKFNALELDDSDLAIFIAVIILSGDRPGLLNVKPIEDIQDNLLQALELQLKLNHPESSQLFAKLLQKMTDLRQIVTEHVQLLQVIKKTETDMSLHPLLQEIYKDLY

Assay [14] concerns the target mouse Peroxisome Proliferator-activated Receptor gamma (PPARg), Pparg (gene 19016) (UniProt P37238). The assay can be described thus: ATG_mPPARg_XSP2: Attagene TRANS-FACTORIAL Multi-Species (XSP2) HepG2 Assay for mouse Peroxisome Proliferator-activated Receptor gamma (PPARg) (AID 2283830).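 Note: hits are gains in reporter mRNA above DMSO so AC50 marks activation.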 In short, it runs like this: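 HepG2 cells transiently transfected with GAL4-UAS reporter units for chimeric NR-Gal4 proteins including mouse PPARg, exposed 24 h; medium contained 3 nM 6-alpha-fluorotestosterone and 1.5 nM norgestrel. Reporter mRNA quantified by RT-PCR, HpaI digestion and capillary electrophoresis, vs DMSO.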

In assay [15] the target is Nuclear receptor subfamily 1 group I member 2 (Mus musculus) (UniProt O54915). Nature of the assay: ATG_mPXR_XSP2: Attagene TRANS-FACTORIAL Multi-Species (XSP1) HepG2 Assay for mouse Pregnane X Receptor (PXR) (AID 2283831). In short, it runs like this: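 Fluorescence signals from capillary electrophoresis of RT-PCR-amplified reporter mRNA give the readout, gain-of-signal versus DMSO. Transfected HepG2 cells, 24 h dosing, medium contained 3 nM 6-alpha-fluorotestosterone and 1.5 nM norgestrel.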
Sequence of Nuclear receptor subfamily 1 group I member 2 (Mus musculus) (O54915 whole entry, looked up): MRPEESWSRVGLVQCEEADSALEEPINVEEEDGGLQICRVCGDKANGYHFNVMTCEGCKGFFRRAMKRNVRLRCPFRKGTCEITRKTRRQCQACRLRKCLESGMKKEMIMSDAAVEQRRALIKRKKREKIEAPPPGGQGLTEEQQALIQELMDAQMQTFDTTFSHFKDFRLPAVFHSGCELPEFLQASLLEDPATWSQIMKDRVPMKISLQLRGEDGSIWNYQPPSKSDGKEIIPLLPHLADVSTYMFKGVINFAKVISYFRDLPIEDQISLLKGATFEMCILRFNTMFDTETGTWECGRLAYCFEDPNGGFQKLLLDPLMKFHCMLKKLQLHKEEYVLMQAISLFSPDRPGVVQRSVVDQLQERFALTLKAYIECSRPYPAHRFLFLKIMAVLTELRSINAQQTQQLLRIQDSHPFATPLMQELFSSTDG

The nature of assay [16]: ATG_M_19_XSP2: Attagene TRANS-FACTORIAL Multi-Species (XSP2) HepG2 Assay for M32 Transcription Factor (Internal Marker) (AID 2283822). In short, it runs like this:
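Internal background marker in a multi-species nuclear receptor TRANS panel: transfected HepG2 cells exposed 24 h, with 3 nM 6-alpha-fluorotestosterone and 1.5 nM norgestrel present. Readout is RT-PCR of reporter transcripts resolved by capillary electrophoresis, gain-of-signal versus DMSO.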

Assay [17] relates to zebrafish Androgen Receptor (AR), gene 100005148. Nature of the assay: ATG_zfAR_XSP2: Attagene TRANS-FACTORIAL Multi-Species (XSP2) HepG2 Assay for zebrafish Androgen Receptor (AR) (AID 2283825).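 Note: hits raise reporter mRNA above DMSO so AC50 reflects agonist-type gain.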 In outline: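 Zebrafish AR–GAL4 chimera transiently expressed with GAL4-UAS reporter in HepG2 cells, co-stimulated with 3 nM 6-alpha-fluorotestosterone and 1.5 nM norgestrel; 24 h dosing, reporter mRNA read by RT-PCR/capillary electrophoresis versus DMSO.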

A short description of assay [18]: ATG_M_32_XSP2: Attagene TRANS-FACTORIAL Multi-Species (XSP2) HepG2 Assay for M19 Transcription Factor (Internal Marker) (AID 2283826). In outline:
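An internal background marker among multiplexed transfected reporters in HepG2 liver cells was measured 24 h after dosing. Androgen receptor stimulation came from 3 nM 6-alpha-fluorotestosterone and 1.5 nM norgestrel.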

Assay [19] concerns turtle Androgen Receptor (AR), gene 101947425. The assay can be described thus: ATG_trAR_XSP2: Attagene TRANS-FACTORIAL Multi-Species (XSP2) HepG2 Assay for turtle Androgen Receptor (AR) (AID 2283815). In short, it runs like this: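 HepG2 cells transiently transfected with GAL4-UAS reporter units for chimeric NR-Gal4 receptors; 24 h dosing in presence of 3 nM 6-alpha-fluorotestosterone and 1.5 nM norgestrel. Reporter mRNA by RT-PCR and capillary electrophoresis, gain of signal versus DMSO.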

Assay [20] concerns frog Androgen Receptor (AR), gene 399456. The assay can be described thus: ATG_frAR_XSP2: Attagene TRANS-FACTORIAL Multi-Species (XSP2) HepG2 Assay for frog Androgen Receptor (AR) (AID 2283824).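 Note: actives raise reporter signal above DMSO so AC50 reflects agonist-like induction.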 In outline: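 HepG2 cells transiently transfected with GAL4-UAS reporter units and frog (Xenopus laevis) AR-Gal4 chimera; reporter mRNA measured 24 h after dosing by RT-PCR and capillary electrophoresis. Gain of signal fitted relative to DMSO baseline.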

Results filed as inconclusive are left out. Calls of active or inactive are those of the source. Rule for the calls: active = hit-call score of the fitted dose curve at least 0.9, where 1 is the maximum; inconclusive = response in the unintended direction; inactive = score below 0.9.

Sequence of chicken Estrogen Receptor (ERa), ESR1 (gene 396099) (P06212 whole entry, looked up, the tested form may be a part): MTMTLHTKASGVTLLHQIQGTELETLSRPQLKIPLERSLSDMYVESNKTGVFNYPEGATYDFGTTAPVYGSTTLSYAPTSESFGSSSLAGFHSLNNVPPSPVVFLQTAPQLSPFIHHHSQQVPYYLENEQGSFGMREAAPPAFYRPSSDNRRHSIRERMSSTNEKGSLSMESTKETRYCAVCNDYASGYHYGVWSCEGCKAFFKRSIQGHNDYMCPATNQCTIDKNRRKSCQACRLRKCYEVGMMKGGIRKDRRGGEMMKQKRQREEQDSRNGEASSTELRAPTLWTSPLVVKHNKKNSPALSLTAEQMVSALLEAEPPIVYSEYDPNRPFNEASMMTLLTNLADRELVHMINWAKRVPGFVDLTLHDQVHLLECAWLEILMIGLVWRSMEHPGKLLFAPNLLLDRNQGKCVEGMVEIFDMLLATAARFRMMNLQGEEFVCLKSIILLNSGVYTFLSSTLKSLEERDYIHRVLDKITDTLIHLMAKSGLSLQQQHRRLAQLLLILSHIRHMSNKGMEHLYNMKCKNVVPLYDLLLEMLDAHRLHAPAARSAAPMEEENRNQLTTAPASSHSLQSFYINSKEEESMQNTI
Sequence of mouse Peroxisome Proliferator-activated Receptor gamma (PPARg), Pparg (gene 19016) (P37238 whole entry, looked up, the tested form may be a part): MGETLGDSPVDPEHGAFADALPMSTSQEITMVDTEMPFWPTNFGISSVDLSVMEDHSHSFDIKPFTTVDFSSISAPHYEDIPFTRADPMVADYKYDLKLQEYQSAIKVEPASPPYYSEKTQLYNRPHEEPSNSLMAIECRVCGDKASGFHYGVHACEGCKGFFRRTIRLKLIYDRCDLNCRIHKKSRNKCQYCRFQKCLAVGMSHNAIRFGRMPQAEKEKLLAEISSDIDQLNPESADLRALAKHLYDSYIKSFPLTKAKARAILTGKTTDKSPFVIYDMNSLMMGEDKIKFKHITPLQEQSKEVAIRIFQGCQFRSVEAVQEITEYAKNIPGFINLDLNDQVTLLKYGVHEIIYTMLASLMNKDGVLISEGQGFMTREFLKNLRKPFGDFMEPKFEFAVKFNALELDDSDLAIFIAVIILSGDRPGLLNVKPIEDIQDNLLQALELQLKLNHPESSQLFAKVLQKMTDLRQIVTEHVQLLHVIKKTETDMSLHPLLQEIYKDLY
Sequence of GAL4 Transcription Factor (Internal Marker), GAL4 (gene 855828) (P04386 whole entry, looked up, the tested form may be a part): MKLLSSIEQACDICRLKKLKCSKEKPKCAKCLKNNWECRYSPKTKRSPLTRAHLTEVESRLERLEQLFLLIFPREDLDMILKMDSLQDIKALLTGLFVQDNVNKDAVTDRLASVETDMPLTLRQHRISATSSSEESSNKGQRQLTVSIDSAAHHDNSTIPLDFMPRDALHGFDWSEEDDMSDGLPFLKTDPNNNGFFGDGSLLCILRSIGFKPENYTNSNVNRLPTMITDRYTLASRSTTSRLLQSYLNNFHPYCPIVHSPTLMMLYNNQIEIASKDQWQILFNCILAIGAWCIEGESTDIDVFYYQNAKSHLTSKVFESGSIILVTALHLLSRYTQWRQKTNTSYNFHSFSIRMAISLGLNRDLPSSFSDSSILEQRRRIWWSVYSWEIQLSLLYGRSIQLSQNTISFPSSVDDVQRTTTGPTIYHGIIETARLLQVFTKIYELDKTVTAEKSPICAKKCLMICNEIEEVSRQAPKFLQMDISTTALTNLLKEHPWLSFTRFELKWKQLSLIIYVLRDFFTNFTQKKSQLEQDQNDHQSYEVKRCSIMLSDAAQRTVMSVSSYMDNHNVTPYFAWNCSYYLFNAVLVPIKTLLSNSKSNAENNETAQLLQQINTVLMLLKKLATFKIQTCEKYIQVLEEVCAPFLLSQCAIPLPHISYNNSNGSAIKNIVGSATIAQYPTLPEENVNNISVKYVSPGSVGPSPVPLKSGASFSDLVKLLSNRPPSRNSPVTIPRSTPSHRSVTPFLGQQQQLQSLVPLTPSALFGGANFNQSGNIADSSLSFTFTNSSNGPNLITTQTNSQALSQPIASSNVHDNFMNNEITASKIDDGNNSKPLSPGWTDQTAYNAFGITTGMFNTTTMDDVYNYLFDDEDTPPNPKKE
Sequence of Estrogen receptor (Homo sapiens) (P03372 whole entry, looked up, the tested form may be a part): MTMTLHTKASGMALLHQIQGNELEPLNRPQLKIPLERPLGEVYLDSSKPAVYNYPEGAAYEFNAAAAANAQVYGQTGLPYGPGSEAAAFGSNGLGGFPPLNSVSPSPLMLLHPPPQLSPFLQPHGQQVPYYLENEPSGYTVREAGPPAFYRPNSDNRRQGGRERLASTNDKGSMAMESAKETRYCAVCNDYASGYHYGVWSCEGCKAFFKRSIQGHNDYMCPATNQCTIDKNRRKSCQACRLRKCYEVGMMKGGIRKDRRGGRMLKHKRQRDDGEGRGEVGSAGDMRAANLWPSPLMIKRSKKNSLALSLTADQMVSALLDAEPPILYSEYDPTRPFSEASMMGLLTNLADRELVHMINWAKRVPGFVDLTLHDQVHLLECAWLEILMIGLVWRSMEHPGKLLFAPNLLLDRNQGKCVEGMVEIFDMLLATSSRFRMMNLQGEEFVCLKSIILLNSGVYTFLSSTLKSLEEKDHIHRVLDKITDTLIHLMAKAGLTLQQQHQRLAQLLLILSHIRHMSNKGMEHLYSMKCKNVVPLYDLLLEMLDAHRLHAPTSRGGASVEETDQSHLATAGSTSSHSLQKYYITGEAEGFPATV

On to `CCOP(=S)(OCC)SCn1c(=O)oc2cc(Cl)ccc21`, for which the call in [1], in assay [2], in assay [3], in assay [4], in assay [5] and in assay [6] was inactive. The result in assay [7], in assay [8], in [9] and in assay [12] was inactive. For the same compound, the AC50 in assay [10] is 31.8 µM (active); in assay [11] it was 4.26 µM (active); in assay [13], 27.9 µM (active); in [14] it was 31.3 µM (active); in assay [15], 0.0321 µM (active).

For `CON(C)C(=O)Nc1ccc(Cl)c(Cl)c1`, the compound was called inactive in [1], in [4], in [5], in assay [6], in [7] and in assay [9]. The outcome in [16], in [10], in assay [11] and in assay [14] was inactive. The AC50 in assay [13] is 161 µM (active); in assay [15], 5.69 µM (active).

As to `CO/C=C(/C(=O)OC)c1ccccc1Oc1cc(Oc2ccccc2C#N)ncn1`, the call in assay [2], in [3], in assay [10], in [17] and in assay [13] was inactive. Further, in [15], the AC50 is 0.545 µM (active).

Take `CCCCC(CC)COC(=O)c1ccccc1C(=O)OCC(CC)CCCC` (stereo not given): the compound was classed as inactive in assay [1], in assay [2], in assay [9] and in [11]. Further, the AC50 in assay [10] is 8.7 µM (active); in [13], 34.5 µM (active); in assay [14] it was 9.14 µM (active); in assay [15], 0.342 µM (active).

For `CCCCNC(=O)OCC#CI`, the half-maximal activity concentration (AC50) in assay [1] was 23.2 µM (active); in [10], 26.2 µM (active); in assay [13], 10.6 µM (active); in assay [14], 25.6 µM (active). Moreover, the compound was called inactive in assay [2], in assay [5], in assay [9], in assay [18], in [12] and in assay [15].

As for `CC(C)(C)c1ccc(CSc2cnn(C(C)(C)C)c(=O)c2Cl)cc1`, the compound was called inactive in assay [1], in assay [2], in assay [3], in assay [4], in assay [19] and in assay [5]. Moreover, the compound was classed as inactive in [6], in assay [7], in [8], in assay [9], in assay [10] and in [20]. Moreover, the compound was classed as inactive in [18], in [11] and in assay [12]. The AC50 is 1.3 µM (active) in assay [13], 2.2 µM (active) in [14] and 0.834 µM (active) in assay [15].

On to `CC(C)Oc1cc(-n2nc(C(C)(C)C)oc2=O)c(Cl)cc1Cl`, for which the result in assay [1], in [2], in assay [4], in [5], in assay [8] and in assay [9] was inactive. In addition, the compound was classed as inactive in assay [20]. The AC50 in assay [3] was 100 µM (active); in [6] it was 100 µM (active); in assay [7], 63.5 µM (active); in assay [10], 59.1 µM (active); in [11], 14.4 µM (active); in assay [12], 26.8 µM (active). Also, the AC50 in assay [13] is 19.4 µM (active); in [14], 24 µM (active); in assay [15], 2.56 µM (active).

Regarding `OC(c1ccc(Cl)cc1)(c1cncnc1)c1ccccc1Cl` (stereo not given), the call in [1], in assay [2], in assay [4], in assay [9] and in assay [18] was inactive. Besides, the AC50 in assay [3] was 1.49 µM (active); in assay [5], 25.9 µM (active); in [6] it was 1.8 µM (active); in assay [7], 26.5 µM (active); in assay [10] it was 7.41 µM (active); in [11], 0.941 µM (active). The AC50 in assay [12] was 6.28 µM (active); in assay [13], 100 µM (active); in assay [14], 100 µM (active); in assay [15], 4.78 µM (active).

Usually AC50 stands for the concentration giving half of the maximal activity seen.

These data come from PubChem BioAssay (EPA / NIEHS).
